Assay results published in PubChem BioAssay.

Assay: basal MM1S mitochondrial membrane potential changes, profiling panel, cell-based, JC-1 fluorescence, 24 h, 100 nL compound (AID 1170); further: test concentration not given here
Conditions: higher = more signal

Row | Compound | z-score
1 | O=C1NC(=O)C2C1C=CC(C(O)c1cccc(O)c1)N2Nc1ccc(Cl)cc1Cl (stereo not given) | 0.0224
2 | CC(C)C[C@@H]1NC(=O)C([C@@H](C)OCc2ccccc2)NC(=O)[C@@]23C(=O)N[C@@H](Cc4ccccc4)C2[C@H](C)[C@@]2(C)O[C@H]2C3/C=C/CC/C=C/CNC1=O (stereo not given in full) | -0.638
3 | COc1ccc([Si](C)(C)[C@H]2[C@H](CCO)O[C@@]3(C(=O)N(Cc4ccc(N5CCOC5=O)cc4)c4ccccc43)[C@@H]2C)cc1 | -1.49
4 | COc1ccc(CCNC(=O)[C@@]2(Sc3ccc(C)cc3)CC(=O)N(Cc3cc(C(F)(F)F)cc(C(F)(F)F)c3)[C@@H]2c2ccc(CO)cc2)cc1 | -0.145
5 | CCCCC(O)C1C=CC2C(=O)NC(=O)C2N1Nc1ccc(Cl)cc1Cl (stereo not given) | 0.724
6 | CO[C@H]1O[C@H](CO)[C@@H](OC(=O)Nc2ccc3c(c2)OCO3)[C@@H]2OC(=O)[C@@H](Cc3ccccc3)C/C=C/C[C@H](Cc3ccccc3)C(=O)O[C@@H]12 | -0.897
7 | CN(C)C(=O)[C@]1(Cc2ccccc2CN=[N+]=[N-])N=C(c2ccc(OCCCO)cc2)O[C@@H]1c1ccccc1N=[N+]=[N-] | -1.29
8 | O=C1OCCC=C[C@H]2OC34C=CCN(CCN5CCOCC5)C(=O)[C@H]3N(CCCO)C(=O)[C@@H]4C12 (stereo not given in full) | -0.139
9 | C=CCNC(=O)[C@@H]1[C@H]2C(=O)O[C@H](c3ccccc3)[C@H](c3ccccc3)N2[C@H](c2ccccc2OCCO)[C@@]12C(=O)N(C(=O)OCCOC)c1ccc(C#CCCO)cc12 | -1.46
10 | C=CCC(OC(C)=O)[C@@H]1[C@@H](N(Cc2cccc3ccccc23)C(=O)c2cccc3ccccc23)c2cc(OCCCO)ccc2N1C(=O)Cc1ccc2ccccc2c1 (stereo not given in full) | -0.00493
11 | C=C(COC)/C(=C/C[C@@H](OC(C)=O)c1ccccc1OCCO)c1cc(C(=O)OC)ccc1OC | -0.875
12 | COCC(=C=CC[C@@H](O)c1cccc(OCCO)c1)C[C@@H](O)COCc1ccccc1 | 0.532
13 | CCCCC=C[C@@H](NC(=O)c1ccc(C(F)(F)F)cc1)c1ccccc1 | -1.27
14 | COC(=O)[C@]1(CO)N=C(c2ccc(OCCCO)cc2)O[C@@H]1c1ccccc1CN=[N+]=[N-] | 0.0223
15 | COC(=O)[C@@]1(Cc2ccc(OC)cc2)[C@H]2c3cc(C(=O)N4CCCC4)n(CCc4ccc(OC)c(Br)c4)c3C[C@H]2CN1C(=O)c1ccccc1 | -0.569
16 | COCCOC(=O)N1C(=O)[C@@]2(c3cc(C#CCC(C(=O)OC)C(=O)OC)ccc31)[C@H](C(=O)N1CCc3cc(OC)c(OC)cc3C1)[C@H]1C(=O)O[C@H](c3ccccc3)[C@H](c3ccccc3)N1[C@@H]2c1ccc(O)cc1 | 0.516
17 | CCC(CC)C(O)C1C=CC2C(=O)N(C)C(=O)C2N1N1CCCCC1 (stereo not given) | -0.557
18 | COc1cc2c(cc1O)C(c1ccc(CN3CCCC3)cc1)N(Cc1ccc([N+](=O)[O-])o1)CC2 (stereo not given) | -0.307
19 | COc1cc(OC)c(C(O)C2C=CC3C(=O)N(c4ccccc4)C(=O)C3N2Nc2ccccc2F)cc1Br (stereo not given) | -0.645
20 | NC(=O)N1C(=O)C2C(C1=O)C1C=C(CCCO)C2C(c2ccc(CN3CCCC3)cc2)N1Cc1cccc(OC(F)(F)F)c1 (stereo not given) | -0.275
21 | CC(C)C[C@H]1NC(=O)[C@@]23C(=O)N[C@@H](Cc4ccccc4)C2[C@H](C)[C@@]2(C)O[C@H]2C3/C=C/C/C=C\CNC(=O)[C@@H]2CCCN2C1=O (stereo not given in full) | -0.391
22 | COC(=O)[C@@]1(Cc2ccc(F)cc2)[C@H]2c3cc(C(=O)N(C)C)n(CCn4cc([N+](=O)[O-])nc4C)c3C[C@H]2CN1C(=O)c1ccccc1 | -0.54
23 | C=CC[C@]1(C(=O)NCCCOC)N=C(c2ccc(OCCCO)cc2)O[C@H]1c1ccccc1 | -0.607
24 | COCCOC(=O)N1C(=O)[C@@]2(c3cc(C#CC4=CCCCC4)ccc31)[C@H](c1ccccc1OCCO)N1[C@H](c3ccccc3)[C@H](c3ccccc3)OC(=O)[C@H]1[C@@H]2C(N)=O | -1.85
25 | CC(C)C[C@@H]1NC(=O)[C@@]23C(=O)N[C@@H](Cc4ccccc4)C2[C@H](C)[C@@]2(C)O[C@H]2C3/C=C/C/C=C\CNC(=O)[C@@H](CC(C)C)NC1=O (stereo not given in full) | 1.28
